Experimental data published in PubChem BioAssay (NCATS).
Inconclusive results are not listed. The source made the active and inactive calls. Calls come from the whole dose curve; as a rule, active = well fitted inhibition curve with a large enough effect; inconclusive = small, poorly fitted or top-dose-only effect; inactive = flat fitted curve, though single readings scatter.

tested on: CRL-7250; assay: Cytotoxic Profiling of Annotated Libraries Using Quantitative High-Throughput Screening (AID 1296008); settings: Five cell lines viability, CellTiter-Glo ATP luminescence, 48-72 h; max response: active compounds read low; note: nearly all actives have a fitted effect of over 60% in size
Summary of the method: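 Cytotoxicity was measured as CellTiter-Glo ATP luminescence, read after 10 min at room temperature. Compound treatment of the cells lasted 48 or 72 hr at 37 degrees Celsius in a qHTS format.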
% is set by controls: 0 for no effect and ±100 for the full control effect; potency is the fitted concentration of half-maximal effect.

Row | Compound | max response | Potency | outcome
1 | CC(C)/C=C1\NC(=O)C(C(C)C)n2c1nc1c(c2=O)C=CC=CO1 (stereo not given) | -11.8% (inactive) | – | –
2 | COc1cc2c3c(cc4ccccc4c3c1O)NC2=O | 4.86% (inactive) | – | –
3 | CC(=O)/C=C/[C@H]1[C@](C)(O)[C@@H](O)[C@H](OC(C)=O)C2C(C)(C)CCC[C@@]21C (stereo not given in full) | 4.5% (inactive) | – | –
4 | CC[C@H](NC(=O)[C@H](CS(=O)(=O)CC1CC1)N[C@@H](c1ccc(F)cc1)C(F)(F)F)C(=O)C(=O)NC1CC1 | 3.55% (inactive) | – | –
5 | C/C=C/C=C/C(O)=C1\C(=O)[C@]2(C)C3C(C(=O)CC/C=C/C)=C(O)C4(C)C1[C@]1(C)O[C@@]4(O)[C@@]3(C)O[C@@]12O | -4.26% (inactive) | – | –
6 | CN(C)C/C=C/C(=O)Nc1cccc(C(=O)Nc2cccc(Nc3ncc(Cl)c(-c4c[nH]c5ccccc45)n3)c2)c1 | – | 259 nM (active) | –
7 | O=C(/C=C/c1ccc(O)cc1)N[C@@H](Cc1ccc(O)cc1)C(=O)O | -6.91% (inactive) | – | –
8 | COc1ccc2cc(C(C)C(=O)Oc3ccc(C(N)=S)cc3)ccc2c1 (stereo not given) | – | – | inactive
9 | CC(=O)O[C@@H](CO[C@@H]1O[C@H](CO)[C@H](O)[C@H](O)[C@H]1O)[C@]1(C)C=C2CC[C@@H]3C(C)(C)[C@@H](O)CC[C@@]3(C)[C@@H]2CC1 | -3.06% (inactive) | – | –
10 | COc1ccc(CCO[C@@H]2CCCC[C@H]2N2CC[C@@H](O)C2)cc1OC | -6.87% (inactive) | – | –
11 | CC[C@]12C=CCN3CC[C@@]4(c5cc([C@@]6(C(=O)OC)C[C@H]7C[C@@H](C(C)(F)F)CN(Cc8c6[nH]c6ccccc86)C7)c(OC)cc5N(C)[C@H]4[C@@](O)(C(=O)OC)[C@@H]1OC(C)=O)[C@@H]32 | – | 485 nM (active) | –
12 | CC(=O)OC/C=C(\C)C(CC1C(C)=C(OC(C)=O)C(=O)C2C(C)(C)C(O)CCC12C)OC(C)=O (stereo not given) | 1.57% (inactive) | – | –
13 | CCC[C@@H]1O[C@@H]2C[C@H]3[C@@H]4CCC5=CC(=O)C=C[C@]5(C)[C@H]4[C@@H](O)C[C@]3(C)[C@]2(C(=O)CO)O1 | 0.403% (inactive) | – | –
14 | CCOC(=O)Nc1cc(-c2ccc(C)c(NS(C)(=O)=O)c2)nn2c(C)nnc12 | – | 7310 nM (active) | –
15 | FC(F)(F)c1cc(-c2ncn(/C=C\c3nnco3)n2)cc(C(F)(F)F)c1 | -13.3% (inactive) | – | –
16 | N[C@@]1(C(=O)O)CC[C@H]2[C@H](C(=O)O)[C@H]21 | – | – | inactive
17 | C/C=C(\C)C(=O)O[C@@H]1CC2[C@@H](CC=C3C[C@@H](O[C@H]4C[C@H](OC)[C@H](O[C@H]5C[C@H](OC)[C@H](O[C@@H]6O[C@H](C)[C@@H](O[C@H]7C[C@H](OC)[C@H](O[C@@H]8O[C@H](CO)[C@@H](O)[C@H](O)[C@H]8O)[C@@H](C)O7)[C@H](OC)[C@H]6O)[C@@H](C)O5)[C@@H](C)O4)CC[C@@]32C)[C@@]2(O)CC[C@H](C(C)=O)[C@@]12C (stereo not given in full) | 3.18% (inactive) | – | –
18 | O=C1NC(Cc2c[nH]c3ccccc23)C(=O)NC1Cc1c[nH]c2ccccc12 (stereo not given) | -0.609% (inactive) | – | –
19 | C=CC(C)(O)C(O)CC1C(C)(O)C(O)C(O)C2C(C)(C)CCCC21C (stereo not given) | 1.81% (inactive) | – | –
20 | C/C1=C\C[C@]2(C)C(=O)C(O)=C([C@H](C)CO)[C@H]2C/C=C(\C)[C@@H](O)CC/C(C)=C/CC1 | 3.52% (inactive) | – | –
21 | COc1ccc([C@H]2CNC(=O)C2)cc1OC1CCCC1 | -5.24% (inactive) | – | –
22 | CN(C)CC1CCOC1(c1ccccc1)c1ccccc1 (stereo not given) | -5.19% (inactive) | – | –
23 | CC(C)Oc1ccc(C(=O)NC(CNC(=O)CN(C)C)Cc2ccc(-c3cn4cccc(C(C)O)c4n3)cc2)cc1Cl (stereo not given) | -25.1% (inactive) | – | –
24 | COc1ccccc1NC(=O)OCC1CCN(C(=O)OC(C)(C)C)CC1 | -0.083% (inactive) | – | –
25 | CCCCNc1ccc(-c2ccc(CN3CCOCC3)cn2)c(NC2CCC(O)CC2)c1 (stereo not given) | – | – | inactive
26 | O=C1C=CC2OC(c3ccccc3)C(O)C2O1 (stereo not given) | -15.8% (inactive) | – | –
27 | CC1OC(OC2CCC3(C)C(CCC4(C)C3CC=C3C5CC(C)(C)CCC5(C(=O)OC5OC(CO)C(O)C(O)C5O)CCC34C(=O)O)C2(C)C)C(O)C(O)C1O (stereo not given) | – | – | inactive
28 | CC1C=CC2CCCCC2C1CCC1CC(O)CC(=O)O1 (stereo not given) | -5.84% (inactive) | – | –
29 | CC12CCC(C(OC3OC(COC4OCC(O)(CO)C4O)C(O)C(O)C3O)C1)C(C)(C)O2 (stereo not given) | 2.4% (inactive) | – | –
30 | CC(=O)N1CCc2ccc(O)c(OC3OC(COC4OCC(O)(CO)C4O)C(O)C(O)C3O)c2C1Cc1ccc(O)cc1 (stereo not given) | -12.6% (inactive) | – | –
